Data published in paper PMC4336329 (PLoS ONE, 2015).
Hit rate of the full screen: of about 310,000 compounds, about 14,000 (4.5%) showed an effect of 50% or more. The effect is printed as a negative number. The entries come from a sample that favours strong results as a whole.

Molecular target: human ether-à-go-go-related gene (hERG) potassium channel (human, UniProt Q12809)
Assay: primary screen, population patch clamp on CHO cells stably expressing hERG; higher = less effect of the substance
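Further: peak tail current of the secondary pulse compared with the same well before compound.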

Sequence of human ether-à-go-go-related gene (hERG) potassium channel (Q12809 whole entry, looked up): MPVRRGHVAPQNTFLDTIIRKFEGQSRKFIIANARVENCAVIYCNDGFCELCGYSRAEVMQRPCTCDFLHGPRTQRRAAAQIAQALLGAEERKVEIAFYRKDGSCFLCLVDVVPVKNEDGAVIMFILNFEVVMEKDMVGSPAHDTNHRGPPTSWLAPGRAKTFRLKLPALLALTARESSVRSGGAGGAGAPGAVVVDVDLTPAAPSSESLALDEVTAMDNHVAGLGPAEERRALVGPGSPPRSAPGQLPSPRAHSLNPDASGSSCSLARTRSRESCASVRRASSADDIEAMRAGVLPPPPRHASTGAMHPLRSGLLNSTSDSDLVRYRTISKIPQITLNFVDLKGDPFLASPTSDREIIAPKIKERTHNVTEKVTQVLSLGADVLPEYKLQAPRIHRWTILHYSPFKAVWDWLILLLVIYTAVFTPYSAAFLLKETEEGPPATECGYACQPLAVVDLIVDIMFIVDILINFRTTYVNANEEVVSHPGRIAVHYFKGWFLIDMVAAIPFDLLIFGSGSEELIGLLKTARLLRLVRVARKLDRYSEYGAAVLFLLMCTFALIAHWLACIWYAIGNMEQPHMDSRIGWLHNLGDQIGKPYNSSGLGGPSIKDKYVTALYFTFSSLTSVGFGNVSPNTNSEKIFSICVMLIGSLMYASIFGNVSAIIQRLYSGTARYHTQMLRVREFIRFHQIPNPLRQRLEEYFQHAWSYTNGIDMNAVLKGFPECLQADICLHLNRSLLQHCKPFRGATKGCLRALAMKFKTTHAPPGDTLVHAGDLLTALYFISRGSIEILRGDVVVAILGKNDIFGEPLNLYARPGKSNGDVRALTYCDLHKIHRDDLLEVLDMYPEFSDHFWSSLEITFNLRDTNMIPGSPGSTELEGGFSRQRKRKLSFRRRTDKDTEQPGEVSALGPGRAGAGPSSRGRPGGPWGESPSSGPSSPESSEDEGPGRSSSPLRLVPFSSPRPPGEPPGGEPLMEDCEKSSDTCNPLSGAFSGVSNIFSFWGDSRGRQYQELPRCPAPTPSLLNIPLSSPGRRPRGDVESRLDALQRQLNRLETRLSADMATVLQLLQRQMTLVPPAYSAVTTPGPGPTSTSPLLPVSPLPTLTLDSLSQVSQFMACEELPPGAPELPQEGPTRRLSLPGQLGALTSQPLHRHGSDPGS

| SMILES | hERG current change (%, negative = inhibition) at 10uM [%] |
| --- | --- |
| CC(C)CN1CCC(=O)N([C@H](COc2ccccc2)c2ccccc2)CC1 | -75.3 |
| O=C(c1cc(COc2ccc3ncccc3c2)on1)N1CCC[C@H]1CO | 4.88 |
| COCC1CCCCN1Cc1cn[nH]c1-c1ccc(OC)cc1OC (stereo not drawn) | -25.5 |
| COc1ccc(NC(=O)c2ccco2)cc1NC(=O)c1cc2ccccc2o1 | 3.33 |
| CCCc1cc(=O)oc2c(CN(CC)CC)c(O)c(Cl)cc12 | -39.8 |
| CC(C(=O)c1ccc(-c2ccccc2)cc1)[n+]1ccccc1.[Br-] (stereo not drawn) | 2.72 |
| Cc1ccc(C(c2nnnn2Cc2cccs2)N2CCN(C(=O)c3ccco3)CC2)cc1 (stereo not drawn) | -62.5 |
| Cc1ccc(NC(=O)CCN2CCN(C/C=C/c3ccccc3)CC2)cc1C.Cl | -71.8 |
| Cc1ccccc1-c1cc(C(=O)NCc2ccc3c(c2)OCO3)n(CC2CC(c3cccnc3)=NO2)n1 (stereo not drawn) | -20.8 |
| O=C(c1ccccc1[N+](=O)[O-])N1CCN(Cc2ccc3c(c2)OCO3)CC1 | -13.4 |
| CCc1nnc(NC(=O)C2CCCN2C(=O)Nc2ccc(Cl)cc2)s1 (stereo not drawn) | 1.86 |
| CCCCC[C@H](O)/C=C/C1=C(CCCCCCC(=O)O)C(=O)CC1 | 17.9 |
| O=C(CSc1nnc(-c2ccncc2)o1)Nc1ccccc1C(F)(F)F | -0.412 |
| O=C(NCc1ccco1)C(=O)NCC(c1ccco1)N1CCOCC1 (stereo not drawn) | 13 |
| Cc1ccccc1OCCCN1CCCC1 | -14.4 |
| COc1cc(/C=C/C(=O)O)cc(OC)c1O | 2.08 |
| Cc1ccc(OCC(=O)N/N=C/c2cn(C)c3ccccc23)cc1 | 10.2 |
| Cc1ccc(NC(=O)C2CCCN(C(=O)c3ccc(Cl)cc3)C2)cc1C (stereo not drawn) | -19.6 |
| COc1ccc(S(=O)(=O)NCc2ccccn2)cc1NC(=O)c1ccc(C)cc1 | -16.5 |
| CCn1cc(C(=O)NCC2CCCO2)c(=O)c2cc(S(=O)(=O)N3CCCCCC3)ccc21 (stereo not drawn) | -51.3 |
| COc1cc(C(=O)NC2CC(C)(C)Cc3c2cnn3-c2ccccc2)cc(OC)c1OC (stereo not drawn) | 8.92 |
| CCN(CC)CCNc1nc(-c2ccc(OC)cc2)c(-c2ccc(OC)cc2)s1 | -52.6 |
| CN(C)N1C(=O)CC(C)(c2ccc([N+](=O)[O-])cc2)C1=O (stereo not drawn) | -0.575 |

| SMILES | hERG current change (%, negative = inhibition) at 10uM [%] |
| --- | --- |
| CCOC(=O)C1=C(C)NC(=O)C(C(N)=O)C12CCCCC2 (stereo not drawn) | 12.4 |
| COc1ccc(C[C@H]2CN3C(=NC[C@H]3C)N2CCNC(=O)CCC2CCCCC2)cc1 | -69 |
| CN(CC(=O)Nc1ccccc1Cl)C(=O)Cn1cc(C(F)(F)F)cc(Cl)c1=O | -6.27 |
| CCCn1c(=O)c(C(=O)Nc2ccccc2C(=O)OC)c(O)c2ccccc21 | 5.91 |
| CC(=O)c1ccc(Nc2cc(C)nc3ccc(C)cc23)cc1 | -74.5 |
| CCSc1nnc2c(Cl)cc(Cl)cn12 | 5.28 |
| CCCn1c(=N)c(C#N)cc2c(=O)n3cccc(C)c3nc21 | -53 |
| Cc1cc2nc3n(c2cc1C)CC1CC(C(=O)NCc2ccco2)N(C)C31 (stereo not drawn) | -29 |
| CC1(C)CC2CC(C)(CN2C(=O)c2ccccc2)C1 (stereo not drawn) | 8.08 |
| CCOC(=O)c1c(C)oc2ccc(NS(=O)(=O)c3cccs3)cc12 | 6.47 |
| CCCCC(CCC(=O)O)(C(=O)OCC)c1csc(Nc2ccc(C)cc2)n1 (stereo not drawn) | -0.891 |
| COc1ccc(NC(=O)CSCC(=O)Nc2ccccc2N2CCCC2)cc1 | -7.76 |
| COc1cccc(N(C(=O)c2sc(C)nc2C)C(C(=O)NCC2CCCO2)c2ccccc2)c1 (stereo not drawn) | -8.87 |
| CCOC(=O)Cc1nnc(NC(=O)COc2ccc(C)cc2)s1 | 5.07 |
| Cc1c(CCOC(=O)CC23CC4CC(CC(C)(C4)C2)C3)sc[n+]1CC(=O)c1ccccc1.[Br-] | -56.8 |
| COc1ccc(CCNC(=O)CCCOc2ccc(Cl)cc2)cc1OC | -15.3 |
| CCN1CCN(C(=O)CS(=O)Cc2nc(-c3cccc(C)c3)oc2C)CC1 (stereo not drawn) | 3.36 |
| CCN(CC)S(=O)(=O)c1ccc(Oc2ccccc2)cc1 | -20.7 |
| COc1ccc(-n2cc(-c3ccccc3)c3c(NN4CCOCC4)ncnc32)cc1 | -40.6 |
| CC(=O)Oc1ccc(/C(C)=N\N2CCN(Cc3ccc(Cl)cc3)CC2)cc1 | -36.8 |
| O=C(N/C(=C/c1cccs1)C(=O)N1CCOCC1)c1ccco1 | -1.03 |
| COc1nc(OC)nc(N2CCC(NC(=O)C(Cc3ccc(C(C)C)cc3)NC(C)=O)CC2)n1 (stereo not drawn) | 5.87 |
| COc1cc(S(=O)(=O)N2CCCCC2)ccc1NC(=O)c1ccccc1Cl | -24.6 |

| SMILES | hERG current change (%, negative = inhibition) at 10uM [%] |
| --- | --- |
| Cc1ccsc1C(=O)C1CCCN(Cc2cc(C(C)C)n[nH]2)C1 (stereo not drawn) | -43.9 |
| Cc1ccc(/C=C2\SC(=S)N(CCC(=O)NNS(=O)(=O)c3ccc(C)cc3)C2=O)cc1 | 28.8 |
| OC1(c2cccs2)CN(c2ccc(Cl)cc2)C2=[N+]1CCCC2.[Br-] (stereo not drawn) | -59.5 |
| COc1ccccc1NC(=O)c1oc2ccc(C)cc2c1C | 14.1 |
| CCCN(CCC)CCCNC(=O)c1cn(CC)c2ccc(S(=O)(=O)N3CCOCC3)cc2c1=O | 12.8 |
| CCCc1cc(=O)oc2cc(OCC(=O)N3CCC(C(=O)O)(c4ccccc4)CC3)ccc12 | 6.41 |
| CSc1cccc(NC(=O)C2C3C=CC4(O3)C2C(=O)N(CCN2CCOCC2)C4C(=O)NC2CCCCC2)c1 (stereo not drawn) | 9.21 |
| Cc1ccc(-n2nnc3c(=O)n(CC(=O)NCc4ccccc4)cnc32)cc1 | -15.5 |
| CCCCCOC(=O)C1=C(C)NC(=O)NC1c1ccc(N(C)C)cc1 (stereo not drawn) | 12.5 |
| Cc1ccc(C)c(NC(=O)COC(=O)Cc2ccsc2)c1 | 33.1 |
| CCN(CC)c1nc(Nc2ccccc2)nc(Oc2ccc(=O)[nH]n2)n1 | -14.2 |
| O=C(Nc1ccc([N+](=O)[O-])cc1)/C(=C/c1cccc([N+](=O)[O-])c1)NC(=O)C1CCCCC1 | -69 |
| CCOC(=O)N1CCN(c2c(NCc3ccc(Cl)cc3)c(=O)c2=O)CC1 | -17 |
| Cc1cc(Cl)ccc1NC(=S)N1CCN(Cc2ccc3c(c2)OCO3)CC1 | 4.84 |
| Cc1[nH][nH]c(=O)c1C(c1ccc([N+](=O)[O-])cc1)c1c(C)[nH][nH]c1=O | 23.9 |
| O=C(NCCOc1nc(N2CCCCC2)nc(N2CCOCC2)n1)Nc1ccccc1 | -0.098 |
| O=C(NC(Cc1ccccc1)C(=O)O)/C(=C/c1ccc([N+](=O)[O-])cc1)NC(=O)c1ccc(Br)o1 (stereo not drawn) | 11.5 |
| CCCN1CCN(C(=S)Nc2ccc([N+](=O)[O-])cc2)CC1 | -52.1 |
| Cn1c(=O)cc2c3c(c(N4CCCCC4)ccc31)C(=O)c1ccccc1-2 | -63.2 |
| COCc1c(C(=O)N2CCN(Cc3c(F)cccc3Cl)CC2)oc2ccccc12 | -12.2 |
| CC(C)Cc1ccc(CN2CCCC(NC(=O)CCCN3CCCC3=O)C2)cc1 (stereo not drawn) | -25.8 |
| CC(NCCOc1ccccc1F)C(=O)Nc1ccc(S(N)(=O)=O)cc1 (stereo not drawn) | 13.4 |
| O=c1c2ccccc2nc2n1C(CSCc1ccc(Cl)cc1Cl)CS2 (stereo not drawn) | -21.8 |

| SMILES | hERG current change (%, negative = inhibition) at 10uM [%] |
| --- | --- |
| COc1ccc(NS(=O)(=O)c2cc(NC(=O)CC(=O)c3ccc([N+](=O)[O-])cc3)ccc2C)cc1 | 5.94 |
| Cc1ccc(NS(=O)(=O)c2ccc(C(=O)NCc3ccccn3)cc2)cc1 | 18.8 |
| Cc1nn(CCC(=O)Nc2cccc(C#N)c2)c(C)c1S(=O)(=O)N1CCCCC1 | -1.67 |
| Cc1ccc(Nc2cc(C)nc(NCc3ccccc3)n2)cc1 | -5.08 |
| CCN(CC)c1ccc(CNCCc2ccc(F)cc2)cc1.Cl | -58.8 |
| O=C1CC(N2CCN(C(c3ccccc3)c3ccccc3)CC2)C(=O)N1 (stereo not drawn) | -0.687 |
| O=C1C=C(c2ccccc2)CC(c2ccc(F)cc2)C1 (stereo not drawn) | -28.2 |
| CCCCN(CCCC)Cc1cc2ccccc2c2c1COC2 | -54.6 |
| Cc1cccc(NC(=S)N(CCCN2CCCC2)Cc2cccn2Cc2ccc(Cl)cc2)c1 | -71.8 |
| Cc1ccc(NC(=O)COC(=O)C2CC2(Cl)Cl)cc1C (stereo not drawn) | -4.06 |
| O=C(NC1CCN(Cc2ccccc2)CC1)c1cn(-c2ccccc2)nc1-c1cccnc1 | -68 |
| COP(=O)(NS(=O)(=O)c1ccccc1)OC | 19.9 |
| CCOc1cnc(C(=O)NNC(=O)c2ccccc2Br)o1 | 11 |
| Cc1cccc(C(=O)NCCCNC(=O)c2cccc(C)c2)c1 | -3.67 |
| CC(=O)N1CCN(c2ccccc2NC(=O)c2ccco2)CC1 | -38.9 |
| C=CCn1c(CCNC(=O)c2cccs2)nnc1SCC(=O)Nc1cccc(Cl)c1C | -57.6 |
| COC(=O)c1ccccc1NC(=O)CN1CCC(n2nnc3cc(F)ccc32)CC1 | -14.3 |
| CC(=O)c1ccc2c(c1)C1C(Cl)C(Sc3ccccc3[N+](=O)[O-])CC1C(c1ccccc1)N2 (stereo not drawn) | 15.1 |
| CC12CCC(C(=O)Nc3cccc(Cl)c3Cl)([C@H](Br)C1=O)C2(C)C (stereo partly drawn) | -39.6 |
| COc1cccc2sc(N(CCN(C)C)C(=O)c3ccc4c(c3)CCCC4)nc12.Cl | -66.7 |
| COc1ccc(N2C(=O)CCC(C(=O)N3CCN(c4ccccn4)CC3)C2c2ccc(F)cc2)cc1 (stereo not drawn) | -48.2 |
